Consider 46 sequences from the supplement of paper PMC11417369.

± gives the standard deviation of the averaged measurements. Whole data set: some 25,000 sequences, median “ln(normalized median fluorescence intensity)” near 7.9, cut for the highest 2% near 11. For the sample, the highest values were picked, then their nearest neighbours and some sequences at random.

This test has as its system PfAP2-I AP2 domain 3 (GST-tagged). The test is described as follows: gcPBM binding intensity (ln(normalized median fluorescence intensity)); higher = stronger DNA binding. In short, it runs like this: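 After 1 h on an Agilent 4 × 180k array of primer-extended double-stranded 36-bp intergenic genomic probes and negative controls, bound GST-tagged P. falciparum DNA-binding domains were detected with Alexa488 anti-GST antibody and scanned at 488 nm. The domains had been expressed in E. coli, and binding took place in 1× PBS with 1% milk, 0.2 mg/ml BSA, 0.5% salmon testes DNA and 0.03% Triton X-100. Binding intensity is the highest Masliner-normalised natural-log median intensity across replicate spots of either probe orientation.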
With “AAAAAAAAAAAAAATTGTACATTAAATTAAAAGAAA [XGTACX_site8708]”, the “gcPBM binding intensity (ln)” value was found to be 7.88 ± 0.28.
For “TTTTTTGAATTTAAAAGTACAGGCTTTTACCAAATA [XGTACX_site1356]” the value was 7.7 ± 0.45.
For “TAAAATAAATTGTGCACACATATTTATAAATATGAA [CACACA_site2331]” the value was 11.3 ± 0.35; for “TATATTCAAAATGGTACACACAATATTTAATTGTGC [CACACA_site2631]”, 7.68 ± 0.34.
For “TAGGGATTATACCACACACACATACACATAAATATA [CACACA_site3178]” the value was 7.86 ± 0.32.
Consider “TTAAAATCTTGAAAAGTGCATTATCATTTTGTAACG [GTGCAC_site9447]”, for which the “gcPBM binding intensity (ln)” value is 11.4 ± 0.73.
Under “AATGCTATCATTAATGCACACATTTAAACTTAATAT [CACACA_site5878]” stands 11 ± 0.61; under “ATTCAATATTTATACACACACACTTTTAATAATTAA [CACACA_site7725]”, 8.05 ± 0.55.
Under “TTTAATTAAATATGTATATATATTCATGTATGTATA [GTGCAC_negctrl_site14]” stands 7.68 ± 0.26.
For “ATATATATATAATTTGTACACACAAATATGCATATA [CACACA_site9136]” the value was 9.18 ± 0.24.
On to “ATATACATTCTATATACATGCATACTTCATTTTGTG [TGCATGCA_site966]”, for which the “gcPBM binding intensity (ln)” value stood at 8.03 ± 0.85.
For the sequence “TATACAAGTATATAGGTGCATATATAAGTATATATT [GTGCAC_site9994]”, the “gcPBM binding intensity (ln)” value is 10.5 ± 0.53.
For “TATGTAATAAAATATACACACAATATACTTATATAT [CACACA_site3682]” the value was 7.53 ± 0.55; for TTTATATAAATTTAAGTGCAAAATGAACAAGTGAAA, 10.1 ± 0.15; for ATATATTTTTATGTAGTGCATTTAAATAATAAATGC, 10.7 ± 0.55.
Under “TATAATAATATTATAGTGCATATTATTTATATATAA [GTGCAC_site9820]” stands 9.72 ± 0.16; under “AGTAGTCTGGAGAAAAGTACATAGTATCTGGTAGCT [XGTACX_site2027]”, 7.98 ± 0.52; under “CATGACATATCCTGTAGTACAACGTATATATAAGAT [XGTACX_site2577]”, 7.8 ± 0.61.
In the case of “TTTCTTTCTTTCTTTTTTTAAATATTTTTTAAAAAT [TGCATGCA_negctrl_site206]”, the “gcPBM binding intensity (ln)” value was 7.98 ± 0.62.
For ATATGAAACATGAAGGTGCATAATGTGTATATTTAT the value was 11.3 ± 0.69; for “TATATAGATATGATAGTGCATTTTTAGAAAACATAA [GTGCAC_site9962]”, 9.44 ± 0.14.
Under “TTCTTTATTTTTTCTACACACATTAGATATTCAAAG [CACACA_site7624]” stands 8.02 ± 0.53; under “TTGTATTAAAATCAAGTGCATATAATTTAAGTTCAT [GTGCAC_site9495]”, 9.54 ± 0.042.
As for ATTCTTAAAAAATAAGTGCAAAATAATTAAATAAAT, the “gcPBM binding intensity (ln)” value stood at 10.23 ± 0.014.
Under TTTTTAACGTATAAGGTGCACTGTATATGGTACTCA stands 11 ± 0.33; under “TAAATTAATACCTATGCACACATTTTTTTTTTTAAA [CACACA_site1238]”, 8.32 ± 0.47.
Under “AATAATAAAAAAAGTGCACACACATAATATATATAT [CACACA_site9100]” stands 9.95 ± 0.014; under TATAAATTAAAATCAGTGCATATTTTGAAAAACCTC, 9.19 ± 0.41; under “TTAAACTTGTTTTGGATGCACTATATAATTCATTTT [GTGCAC_site9549]”, 9.45 ± 0.15.
As for ATAAATAAAACAACAGTGCAATAAAATTAGTTGAGG, the “gcPBM binding intensity (ln)” value was 10.9 ± 0.25.
Consider “TATATATTAAAAATAGTGCAAAATAATATATATATA [GTGCAC_site9716]”, for which the “gcPBM binding intensity (ln)” value amounted to 10.78 ± 0.021.
For “TATATATATATGTGCACACATAATAAAAAAAAAAAT [CACACA_site3831]” the value was 10.3 ± 0.11; for “ACATATATATATATATATATATATATATTACATTTA [CACACA_negctrl_site627]”, 8.54 ± 0.28.
Turning to TTTTTTGTTTGAATGGTGCATTTTGTAATTATATTT, the “gcPBM binding intensity (ln)” value turned out to be 10.3 ± 0.41.
For “AATTTATTTTTAAAAAGTACATACTTAAGAAAACGA [XGTACX_site3660]” the value was 8.12 ± 0.29; for ATACAGTTGCATATGGTGCACGAATAATACACCTAT, 11 ± 0.25.
For “TTTTCTTACACGAATTTTAAATTCAATATTAAACAT [CACACA_negctrl_site286]” the value was 8.03 ± 0.44; for “TATTTCTTTTGGTTGGTGCATAAAATAATACAATAT [GTGCAC_site9916]”, 11.2 ± 0.59; for “GAAAAAATTTTATGGTGTACTTTATTTATTTATATA [XGTACX_site6323]”, 8.06 ± 0.28.
For “ATATATATATATTACACACACACAAAAAAAATAAAG [CACACA_site118]” the value was 9.07 ± 0.18; for “GAAATAAAAAGAAATGCATGTAATTTTTTTTTTTTT [TGCATGCA_site928]”, 7.61 ± 0.83; for “ATACATACATATGTATGTACGTATGTATGTATGTAT [XGTACX_site3853]”, 8 ± 0.2.
On to “TTTTTTTTTTCTTTTTGTACATATTCATAACAAGTA [XGTACX_site2784]”, for which the “gcPBM binding intensity (ln)” value worked out at 8.12 ± 0.5.
For “ATTTTAATAAAATATGTACACACATACACCCATATA [CACACA_site8326]”, the “gcPBM binding intensity (ln)” value was found to be 8.15 ± 0.34.
For “ACTTAATTTTTTTATTGTACATGTAAATGAGGGAAA [XGTACX_site6305]” the value was 8.25 ± 0.26; for “TTGTTTTGGATTATCACACATATAATATATACTCAT [CACACA_site4780]”, 7.82 ± 0.68.
